From PubChem BioAssay AID720579 (National Center for Advancing Translational Sciences (NCATS), 2013)
Values joined by “and” are separate entries in the source; they are usually repeats but may differ in a detail not shown here. Equal values may be shown once. Out of some 310,000 compounds screened, about 1,900 (0.61%) were called active. Roughly 8% stayed inconclusive and do not appear here. For the sample, actives were picked, then their nearest neighbours and some compounds at random. A number with no mark means an inactive call. The call rests on the fitted dose curve; tested in A549 cells.

assay: qHTS for Stage-Specific Inhibitors of Vaccinia Orthopoxvirus: mCherry Reporter Primary qHTS; settings: Vaccinia virus mCherry reporter infection, fluorescence; series mostly up to 36.5 µM; activity change, negative = inhibition: at the top concentration; further: nearly all actives have a fitted effect of over 35% in size
On the % scale 0 is the no-effect control and ±100 the full control effect; potency means the concentration at half of the fitted maximal effect.

SMILES	activity change, negative = inhibition	outcome	Potency
CC1(Oc2cccc(F)c2)CCN(Cc2ccccc2OC(F)F)C1 (stereo unspecified)	-7.02%		
COc1ccc(C(=O)C(OP(=O)(OC)OC)c2ccccc2OC)cc1 (stereo unspecified)		inactive	
CCCCCCCCN1C(=O)[C@H](CC(=O)NCc2cccc3ccccc23)C[C@@]2(C(=O)OC)CCCCC=C12	-22.5%		
O=C(Nc1ccccc1Cl)O/N=C(/c1ccccc1)c1ccccn1	-20.6%		
COc1ccc(CC(=O)NC(C)CCc2ccccc2)cc1 (stereo unspecified)	2.27%		
O=c1[nH]c(NCCO)nnc1Cc1ccc(Cl)cc1		inactive	
CC1(C)OC(=O)C2=C(C[C@@H](C3CC3)O[C@H]2CCc2cccc(Cl)c2)O1	-11%		
COc1ccc(C(C(=O)Nc2c(C)cccc2C)N2CCN(c3ccc(C)cc3)CC2)cc1 (stereo unspecified)	-24.2%		
CN(C)c1ccc(/C=C/C(=O)c2ccc(O)cc2)cc1[N+](=O)[O-]			15.8 µM (active)
CN1CCN(c2ccc3c(c2)OC[C@H](Cc2ccccc2)NS3(=O)=O)CC1		inactive	
NC(=O)Nc1ccc(/C=C/c2ccnc3ccccc23)cc1	21.3%		
CCCCCCOc1ccc(OC(=O)c2cccnc2)cc1			10 µM (active)
O=C(NCc1cccc(C(F)(F)F)c1)c1ccc2sc(COCCO)nc2c1		inactive	
CCOc1ccc(-n2c(O)c(/C=N/Nc3nc(C)cc(C)n3)c3ccccc3c2=O)cc1	3.78%		
CCc1ccc2c(c1)C1(NN=C(c3ccccc3)S1)C(=O)N2 (stereo unspecified)			14.1 µM (active)
O=C(Nc1ccccc1)c1ccc2c(c1)OCCCO2	-14.5%		
O=C(C[C@H]1C[C@H](C(=O)N2CCOCC2)[C@@]2(CCC3CCCC3)c3[nH]c4ccc(Cl)cc4c3CCN2C1=O)NCc1ccco1			7.08 µM (active)
Cc1cc(C)nc(N/N=C/c2ccncc2)n1	-2.46%		
Cc1ccc(S(=O)(=O)N(CCc2ccccc2)c2ccc3c(c2)C2CC3CCN2C(=O)OCc2ccccc2)cc1 (stereo unspecified)	-6.6%		
CCc1nc2ccc(C(=O)Nc3cc(-c4ccccc4)ccc3OC)cn2c1N(CC)CC(=O)N(C)C	-14.5%		
COc1ccc(CNC(=O)C[C@H]2C[C@H](C(=O)N3CCOCC3)[C@@]3(CCC4CCCC4)c4[nH]c5ccc(Cl)cc5c4CCN3C2=O)cc1OC	-27.5%		
CCCN(CCC)S(=O)(=O)c1cc2c(cc1Br)CCN2C(=O)CC	-19.1%		
O=C(c1cnn2c1NC(=C1CC1)C=C2C(F)F)N1CCc2ccccc2C1	-18.9%		

SMILES	activity change, negative = inhibition	outcome	Potency
CCCn1c(=N)n(CC(=O)c2ccc(Cl)c(Cl)c2)c2ccccc21	-14.5%		
CCN(C(=O)Nc1cccc2ccccc12)c1ccccc1	-9.5%		
CC(C)Sc1nc(N)nc2c1ncn2C1OC(CO)C(O)C1O (stereo unspecified)	-9.34%		
O=C(N/N=C/c1ccccc1O)/C(=C/c1ccccc1)CCO			7.08 µM (active)
O=C(Nc1cccc2ccccc12)c1[nH]c(-c2ccccc2)c2c1C(=O)N(C1CC1)C2=O	-11.3%		
COc1ccc(S(=O)(=O)NCCc2c[nH]c3ccccc23)cc1OC		inactive	
O=C(NCCOc1ccccc1)c1ccccc1F	-10.6%		
C=CC[C@@H](Cc1ccc(F)cc1)C(=O)OC[C@H]1CCCN1C(=O)[C@H](CC=C)CC(=O)N(CCO)Cc1ccccc1		inactive	
CCCCOc1ccc(C(=O)NO)cc1	-10.8%		
Cc1nn(-c2ccccc2)c(C)c1NC(=O)COC(=O)Cc1ccccc1	-14.2%		
CCN(CC)S(=O)(=O)c1ccc(N2CCCC2)c(NC(=O)c2ccc([N+](=O)[O-])o2)c1			14.1 µM (active)
Cc1cccc(CNC(=O)c2sc(=O)n(Cc3ccccc3C)c2C)c1	2.08%		
CN(Cc1cccc2ncccc12)C(=O)c1cnn(-c2nccc(-c3ccccc3F)n2)c1C1CC1			5.62 µM (active)
C/C(=N\NC(=O)c1ccccc1F)c1ccccn1			2 µM (active)
C=CCC[C@H](Cc1ccc(F)cc1)C(=O)OC[C@@H](NC(=O)[C@@H](CC=C)CC(=O)N[C@H](CO)Cc1ccccc1)C(C)(C)C			12.6 µM (active)
CN(C)c1cccc(NC(=O)c2ccc(-c3ccc(F)c(F)c3)c3ccoc23)c1		inactive	
Cc1ccc(C)c(S(=O)(=O)N2CCN(c3ncnc4sccc34)CC2)c1			7.08 µM (active)
COc1cc(CNc2ncnc3c2ncn3[C@H]2CN(Cc3cccs3)C[C@@H](CO)O2)cc(OC)c1OC		inactive	
Fc1ccc(-c2nnc(CSc3nnc(-c4ccc5c(c4)OCO5)o3)o2)cc1			28.2 µM (active)
CC(C)=CCc1ccc(O)c(=O)cc1C(C)C			3.16 µM (active)
COc1ccc(-c2ccc(C(=O)NCCN3CCOCC3)c3occc23)c(C)c1		inactive	
COc1cccc(-c2cc(NC(C)=O)c3ncc(-c4cccc(C(C)=O)c4)n3c2)c1	4.33%		
N#Cc1cccc(NC(=O)c2cc(C3CCCCN3C(=O)CCc3ccccc3)on2)c1 (stereo unspecified)	1.36%		

SMILES	activity change, negative = inhibition	outcome	Potency
NC(=S)NN=Cc1ccc(OC(=O)COc2cc(Cl)c(Cl)cc2Cl)cn1			11.2 µM (active)
COc1ccc(Cl)cc1NC(=O)CN(C)C(=O)c1cn(-c2ccccc2)nc1-c1cccs1	-28.8%		
CC(=O)N1Cc2cc(C(=O)NCc3cccc(F)c3)nc(-c3cccc(C4=CCCC4)c3)c2[C@H]1CCO	-22.7%		
COc1ccccc1Cc1c(-c2ccc(Cl)cc2)nc2c3ccccc3ccn12	-7.18%		
Cc1ccc(S(=O)(=O)N2CC3C(=O)C[C@@H](c4ccccc4Cl)N(S(=O)(=O)c4ccc(C)cc4)C3CC2c2ccccc2)cc1 (stereo partly specified)	-0.55%		
CN(C)c1ccc(/C=C2\C=Cc3ccccc32)cc1Br	-17.2%		
COc1cc2nc(N3CCCN(C)CC3)nc(NC3CC3)c2cc1OC	-9.78%		
Nc1ccc(/C=C/c2ccnc3ccccc23)c([N+](=O)[O-])c1	24.2%		
COc1ccc(/C=C/C(=O)c2ccc(NS(=O)(=O)c3ccc(C)cc3)cc2)cc1O			12.6 µM (active)
CC(C)=C(NC(=O)c1ccccc1)C(=O)N/N=C(\C)c1ccccc1O	-21.4%		
N#Cc1ccc(C(C(=O)NCc2ccccc2)n2c(=O)c(-c3ccco3)nc3ccccc32)cc1 (stereo unspecified)	3.83%		
COc1ccc(NC(=O)c2nc(-n3nc(C)cc3C)ccc2Cl)cc1Cl	-18.6%		
CC(=O)N1CCc2c(sc(NC(=O)CCS(=O)(=O)c3ccc(C)cc3)c2C(N)=O)C1	-21.1%		
CN(C(=N)N)c1ccc(/C=C2\C=Cc3ccccc32)cc1	-25.5%		
CCc1nc2c(OCc3ccccc3)cccn2c1N(C)C(=O)c1ccco1	-10.6%		
CCNc1nc(NCC)nc(N/N=C/c2ccc(O)c(OC)c2)n1	-15.6%		
Cc1ccc(C(=O)NC(C)C(c2cccs2)N2CCOCC2)cc1C (stereo unspecified)		inactive	
COc1ccccc1Cc1c(-c2ccc(Cl)cc2)nc2ccc(Cl)cn12	-16.7%		
CCC(c1nc2ccccc2[nH]1)n1c(=O)c(-c2cccs2)nc2ccccc21 (stereo unspecified)	-2.3%		
COC(=O)N/N=C/c1ccc(/C=N/NC(=O)OC)cc1	-8.87%		
CCOC(=O)[C@]12CCCC=C1N(Cc1cccc3ccccc13)C(=O)[C@H](CC(=O)NCC13CC4CC(CC(C4)C1)C3)C2	-0.908%		
CCOc1ccc(S(=O)(=O)Nc2ccc(OC)nc2)cc1		inactive	
Cc1ccccc1-n1c(SCC(=O)NCc2cccs2)nnc1-c1ccncc1	-3.57%		

SMILES	activity change, negative = inhibition	outcome	Potency
CCCc1ccc(-c2c(C)sc(NC(=O)c3ccnn3C)c2C#N)cc1			11.2 µM (active)
COc1cc(Cl)c(C)cc1Nc1nnc(-n2nc(C)cc2C)c2ccccc12	-2.28%		
CC(=O)Nc1cccc(Nc2nc(-c3cccs3)nc3ccccc23)c1			7.08 µM (active)
CCN(CC)C(=O)C(C)N1c2cccc3cccc(c23)S1(=O)=O (stereo unspecified)		inactive	
CC(C)=CCc1c(O)c(CC=C(C)C)c2occ(-c3ccc(O)cc3)c(=O)c2c1O	-20.4%		
COc1ccc(C2OC(CCc3ccccc3)Cc3[nH]c(=S)[nH]c(=O)c32)cc1 (stereo unspecified)		inactive	
O=C(c1ccccc1)N1CCN(c2cc(-c3ccccc3)nc3cc(-c4cccc(Cl)c4)nn23)CC1	-23.1%		
COc1ccc(NS(=O)(=O)c2ccc(N3CCOCC3)c(NC(=O)c3ccccc3Br)c2)cc1		inactive	
COc1ccc2[nH]c3c(c2c1)CCN[C@H]3C	-21%		
c1ccc(C(=NNc2nc3ccccc3s2)c2ccccn2)cc1			7.08 µM (active)
COc1c(C)c2c(c(O)c1C/C=C(\C)CCC(=O)O)C(=O)OC2			5.62 µM (active) and 4.47 µM (active)
C/C(=N\NC(=O)Cc1ccc(F)cc1)c1ccc(F)cc1	-19.4%		
CC(C)NC(=S)NN=C1CCCCCCCCCCC1		inactive	
O=C(Oc1ccc(Br)cc1)c1cccnc1		inactive	
CCOC(=O)c1c(NC(=S)SC)sc(C(=O)N2CCc3ccccc3C2)c1C	-10.4%		
CCOC(=O)[C@]12CCCC=C1N(Cc1ccc3c(c1)OCO3)C(=O)[C@H](CC(=O)N1CCN(C(=O)c3ccco3)CC1)C2	17.3%		
COc1cc(OC)c(OC)cc1/C=C1\C=Cc2ccccc21	-21.7%		
COc1ccc(NS(=O)(=O)c2ccc(NC(=S)NC(=O)/C=C/c3ccc(C)cc3)cc2)nn1	-23.6%		
Cc1ccc(SCc2c(C(=O)N/N=C/c3cccnc3)nnn2-c2nonc2N)cc1	-10.8% [at 7.34 µM]		
COc1ccc2[nH]c3c(C)c4cc[n+](C)cc4c(C)c3c2c1			11.2 µM (active)
CCOC1=C2[C@@H](CN(S(=O)(=O)c3ccc(C)cc3)[C@H]2c2ccccc2F)[C@H]2C(=O)N(Cc3ccccc3)C(=O)[C@H]2C1	1.58%		
OC[C@@H]1CN(Cc2ccncc2)C[C@H](n2cnc3c(N4CCN(c5ccccc5)CC4)ncnc32)O1			11.2 µM (active)
COC(=O)[C@]12CCCCC=C1N(Cc1ccco1)C(=O)[C@H](CC(=O)NCC1CCCCC1)C2		inactive	

SMILES	activity change, negative = inhibition	outcome	Potency
Cc1cc(N/N=C\c2ccc(Br)cc2)nc(-n2nc(C)cc2C)n1			2.24 µM (active)
O=C(CCCO)N/N=C/c1cc(Br)ccc1O		inactive	
COc1ccc(-c2cc3nc(NCCOc4ccccc4)ccn3n2)cc1	18.9%		
CC(C)Nc1ncnc2c1ncn2[C@H]1CN(Cc2ccncc2)C[C@@H](CO)O1	37.1%		
COC(=O)c1ccc(NC(=O)CSc2nnc(CNc3ccc(OC)cc3)n2C)cc1	-12.7% [at 1.46 µM]		
Cc1ccccc1S(=O)(=O)N1[C@@H](c2cccc(Cl)c2)C(C(=O)OC(C)(C)C)=CC[C@H]1c1ccc(Cl)cc1	0.209%		
Cc1cccc(-n2c(C)cc(/C=N/NC(N)=S)c2C)c1	-5.12%		
O=C(CSC1=Nc2ccccc2C2=NC(c3ccccc3)C(=O)N12)NCC1CCCO1 (stereo unspecified)	-12.9%		
OC[C@@H]1CN(Cc2ccc(F)cc2)C[C@H](n2cnc3c(NC4CCCC4)ncnc32)O1		inactive	
CN(C)c1ccc(/C=N\Nc2ccc([N+](=O)[O-])cc2[N+](=O)[O-])cc1Cl	-14.1%		
COC(=O)c1ccc2nc(-c3ccccc3)c(Cc3ccc(OC)cc3C)n2c1	-4.32%		
Cc1oc2c(c1C(=O)N1CCOCC1)C(=O)c1ccccc1C2=O			11.2 µM (active)
COc1ccc(C(C)(C)C)cc1NC(=O)CN(C)C1=NS(=O)(=O)c2ccccc21		inactive	
CCCCCNC(=O)Cc1ccc(OC)cc1	-17%		
O=C(CSc1nnc(CNC(=O)c2ccc(F)cc2)o1)Nc1ccc2c(c1)OCO2		inactive	
CN1CCc2nc(SC(C(=O)O)c3ccccc3)c(C#N)c(-c3cccs3)c2C1 (stereo unspecified)		inactive	
CCOc1ccc(-c2cc(C(=O)N/N=C/c3ccc(O)cc3)c3ccccc3n2)cc1			3.98 µM (active)
C(=Nc1ccc(/C=C/c2ccnc3ccccc23)cc1)c1cc2c3c(c1)CCCN3CCC2		inactive	
Cc1cc2c(cc1C)N1C(=O)c3cc4ccccc4cc3NC(=O)C1C(=O)N2 (stereo unspecified)	11.5%		
